Seven molecules from PubChem BioAssay (Tox21) can be followed below.

Each structure is given as a SMILES string. Unmarked numbers belong to inactive results. Inconclusive results are not listed. The source made the active and inactive calls. Unless noted, the call rests on the fitted dose curve; in most records, active means well fitted curve in the direction sought with a large enough effect in the repeat runs; inconclusive means weak or mixed curves; inactive means no such curve, though single readings can be large; an effect the other way counts as inactive or inconclusive.

Assay [1] can be described thus: qHTS assay to identify small molecule agonists of the sonic hedgehog signaling (Shh) pathway - cell viability counter screen (AID 1259366). Further: nearly all actives have a fitted effect of over 50% in size. Summed up: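 Viability measured fluorometrically (CellTiter-Fluor, 1hr, 37C) in 3T3 Gli1-Luc reporter cells after 23hr compound exposure within a 24hr incubation at 37C/5% CO2.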
On the technique in general: In qHTS, concentration-response curves come from the screen itself.

Assay [2] is described as follows: qHTS assay to identify small molecule antagonists of the sonic hedgehog signaling (Shh) pathway - cell viability counter screen (AID 1259367). Further: nearly all actives have a fitted effect of over 55% in size. Summed up:
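After a 4 hr settling period, 3T3 Gli1-Luc cells were treated with DMSO-dissolved chemicals and conditioned medium, kept 24 hr at 37C in 5% CO2, and assayed for viability by CellTiter-Fluor fluorescence following 1 hr reagent incubation.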

Assay [3] in a line: qHTS assay to identify small molecule agonists of the sonic hedgehog signaling (Shh) pathway (AID 1259368; calls by dose curve;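 further: NIH/3T3-derived 3T3Gli1-Luc cells carrying a stable Gli1-driven firefly luciferase reporter; series mostly up to about 92 µM; nearly all actives have a fitted effect of over 15% in size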). Summed up:
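Luminescent signal was taken as a measure of Gli1-controlled luciferase expression in stably transfected NIH/3T3-derived cells that had been treated for 24 hr with compounds delivered in DMSO.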

Assay [4] is described as follows: qHTS assay to identify small molecule antagonists of the sonic hedgehog signaling (Shh) pathway (AID 1259369; calls by dose curve; further: nearly all actives have a fitted effect of over 45% in size). Summed up:
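Screening used 3T3Gli1-Luc cells at 2,000 per well, compounds delivered in DMSO, and conditioned medium as agonist stimulus; plates incubated 24hr at 37 C and 5% CO2 before a 30min luciferase step.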

Assay [5] has as its target Estrogen receptor beta (Homo sapiens) (UniProt Q92731). Put plainly: qHTS assay to identify small molecule agonists of the estrogen receptor beta (ER-beta) signaling pathway (AID 1259377; active means well fitted activation curve with a large enough effect in the signal ratio in the repeat runs, not every such curve was filed as active; the % refers to the signal ratio). Summed up: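 A UAS-controlled beta-lactamase reporter in ER-beta-UAS-bla HEK293T cells reports receptor activation. Compounds act for 16 hr at 37C in 2% charcoal-stripped serum, and a FRET substrate is read by fluorescence after 2 hours.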

Assay [6] shares this target. Kind of assay: qHTS assay to identify small molecule antagonists of the estrogen receptor beta (ER-beta) signaling pathway (AID 1259378; active means well fitted inhibition curve with a large enough effect in the signal ratio in the repeat runs, not every such curve was filed as active; the % refers to the signal ratio). Summed up:
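ER-beta-UAS-bla HEK293T (GripTite) cells in 2% charcoal-stripped FBS medium were preincubated 6 hr at 37C, dosed with compound, then stimulated with 1 nM E2 (final) for 16 hr; beta-lactamase reporter read by B/G FRET fluorescence after 2 hr substrate loading.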

Assay [7] is described as follows: qHTS assay to identify small molecule agonists of the androgen receptor (AR) signaling pathway in the presence of an antagonist - cell viability counter screen (AID 1259379).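 Further: MDA-kb2 human breast cancer cells carrying an MMTV luciferase reporter; series mostly up to about 92 µM; nearly all actives have a fitted effect of over 25% in size.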 Summed up:
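In MDA-kb2 cells (human breast carcinoma, MMTV-luciferase), compounds at 15 concentrations plus 3.0uM nilutamide; 16 hr, 37C, 0% CO2; CellTiter-Fluor fluorescence read for viability.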

Assay [8] can be described thus: qHTS assay to identify small molecule agonists of the estrogen receptor beta (ER-beta) signaling pathway - cell viability counter screen (AID 1259380). Further: nearly all actives have a fitted effect of over 30% in size. Summed up: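 Viability of ER-beta-UAS-bla HEK293T cells was determined by CellTiter-Glo luminescence following 16 hr treatment with test compounds at 37C.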
Assay [9] in a line: qHTS assay to identify small molecule antagonists of the estrogen receptor beta (ER-beta) signaling pathway - cell viability counter screen (AID 1259382). Further: series mostly up to about 92 µM; nearly all actives have a fitted effect of over 55% in size. Summed up:
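Tox21 10K library tested in qHTS format on ER-beta-bla HEK293T cells stimulated with 1nM E2; 16 hr treatment at 37C. Same-well CellTiter-Glo luminescence served as the cell viability measure.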

The target in assay [10] is Estrogen receptor (Homo sapiens) (UniProt P03372). Kind of assay: qHTS assay to identify small molecule agonists of the estrogen receptor alpha (ER-alpha) signaling pathway in the presence of an antagonist (AID 1259383; calls by dose curve; further: top concentration of the series differs between compounds; nearly all actives have a fitted effect of over 15% in size). Summed up: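 In VM7Luc4E2 cells, 4,000 per well, compounds at 15 concentrations were co-incubated 22hr at 37C with 10.0nM final ICI-182,780. Luminescence from the stably transfected 4×ERE-luciferase reporter was recorded 30min after ONE-Glo addition.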

The nature of assay [11]: qHTS assay to identify small molecule agonists or antagonists of the thyroid stimulating hormone receptor (TSHR) signaling pathway - wild type cell line counter screen (AID 1259384; calls by dose curve). Summed up: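 Wild-type HEK293 cells were plated 18 h at 37 C/5% CO2, pin-dosed with compound plus Ro20-1724 medium, held 30 min at room temperature, then given cAMP-d2 and anti-cAMP-cryptate; fluorescence was read after 1 h. Fifteen concentrations, triplicate.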

For assay [12], the target named is Thyrotropin receptor (Homo sapiens) (UniProt P16473). Put plainly: qHTS assay to identify small molecule antagonists of the thyroid stimulating hormone receptor (TSHR) signaling pathway (AID 1259385; calls by dose curve; further: nearly all actives have a fitted effect of over 20% in size). Summed up:
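TSHR-HEK293 cells were plated and held 18 h at 37C/5% CO2, then given compound plus Ro20-1724 and stimulated with TSH at 1.5 ng/mL final. After 30 min at room temperature, cAMP was detected with cAMP-d2/anti-cAMP-cryptate (1 h) by fluorescence.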

Assay [13] in a line: qHTS assay to identify small molecule agonists of the estrogen receptor alpha (ER-alpha) signaling pathway in the presence of an antagonist - cell viability counter screen (AID 1259386).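 Further: series mostly up to about 92 µM; cells exposed to compounds for 22 h at 37 °C before the viability read; nearly all actives have a fitted effect of over 30% in size.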 Summed up:
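Fluorescent CellTiter-Fluor viability signal from VM7Luc4E2 cells, with the reagent added during the final hour of a 22hr compound exposure at 37C in the presence of 10.0nM ICI-182,780.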

Assay [14] deals with Progesterone receptor (Homo sapiens) (UniProt P06401). Kind of assay: qHTS assay to identify small molecule agonists of the progesterone receptor (PR) signaling pathway (AID 1346784; calls by dose curve; further: nearly all actives have a fitted effect of over 30% in size; further: potency means the concentration at half of the fitted maximal effect). Summed up:
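Agonist mode, quantitative HTS format in a HEK 293T line expressing a UAS-controlled beta-lactamase reporter; 16 hr compound exposure at 37C in 2% charcoal-stripped FBS, then LiveBLAzer B/G FRET fluorescence.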

For assay [15] the target is unchanged. Put plainly: qHTS assay to identify small molecule antagonists of the progesterone receptor (PR) signaling pathway (AID 1346795; active means well fitted inhibition curve with a large enough effect in the signal ratio in the repeat runs, not every such curve was filed as active; the % refers to the signal ratio). Summed up: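 HEK293T PR-UAS-bla reporter cells in charcoal-stripped serum (2%) received compound after a 6 hr settling period, followed by R5020 agonist at 1 nM final; 16 hr incubation preceded the FRET substrate step and fluorescence measurement.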

Assay [16] in a line: qHTS assay to identify small molecule antagonists of the progesterone receptor (PR) signaling pathway - cell viability counter screen (AID 1346798). Further: series mostly up to about 92 µM; nearly all actives have a fitted effect of over 50% in size. Summed up: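 Same-well multiplex: after 16 hr at 37C with compound and R5020 stimulation, HEK293T cells carrying a UAS-bla reporter received LiveBLAzer substrate (2 hr RT), then CellTiter-Glo (30 min RT) for luminescent viability.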

The nature of assay [17]: qHTS assay to identify small molecule agonists of the progesterone receptor (PR) signaling pathway - cell viability counter screen (AID 1346799; calls by dose curve; further: nearly all actives have a fitted effect of over 45% in size). Summed up: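 Counter screen for cytotoxicity: compound-treated PR-UAS-bla HEK293T cells (16 hr, 37C, 5% CO2) were assayed with CellTiter-Glo, luminescence measured after 30 min at room temperature.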
A short description of assay [18]: qHTS assay to identify small molecule antagonists of the TGF-beta/Smad signaling pathway - cell viability counter screen (AID 1346824). Further: nearly all actives have a fitted effect of over 50% in size. Summed up: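 SBE-bla HEK 293T cells were plated overnight at 37 C, then given compounds in DMSO plus TGF-beta1 (added as 0.25 ng/mL solution) for 5 hr. After the bla read, CellTiter-Glo was added to the same wells and luminescence read after 30 min at room temperature.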

A short description of assay [19]: qHTS assay to identify small molecule agonists of the TGF-beta/Smad signaling pathway - cell viability counter screen (AID 1346829). Further: top concentration of the series differs between compounds; nearly all actives have a fitted effect of over 45% in size. Summed up:
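Luminescence from CellTiter-Glo, read after a 30 min room-temperature incubation, gives cell viability of SBE-bla HEK 293T cells treated 5 hr with compounds at 37 C.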

Progesterone receptor (Homo sapiens), sequence (P06401 whole entry, looked up): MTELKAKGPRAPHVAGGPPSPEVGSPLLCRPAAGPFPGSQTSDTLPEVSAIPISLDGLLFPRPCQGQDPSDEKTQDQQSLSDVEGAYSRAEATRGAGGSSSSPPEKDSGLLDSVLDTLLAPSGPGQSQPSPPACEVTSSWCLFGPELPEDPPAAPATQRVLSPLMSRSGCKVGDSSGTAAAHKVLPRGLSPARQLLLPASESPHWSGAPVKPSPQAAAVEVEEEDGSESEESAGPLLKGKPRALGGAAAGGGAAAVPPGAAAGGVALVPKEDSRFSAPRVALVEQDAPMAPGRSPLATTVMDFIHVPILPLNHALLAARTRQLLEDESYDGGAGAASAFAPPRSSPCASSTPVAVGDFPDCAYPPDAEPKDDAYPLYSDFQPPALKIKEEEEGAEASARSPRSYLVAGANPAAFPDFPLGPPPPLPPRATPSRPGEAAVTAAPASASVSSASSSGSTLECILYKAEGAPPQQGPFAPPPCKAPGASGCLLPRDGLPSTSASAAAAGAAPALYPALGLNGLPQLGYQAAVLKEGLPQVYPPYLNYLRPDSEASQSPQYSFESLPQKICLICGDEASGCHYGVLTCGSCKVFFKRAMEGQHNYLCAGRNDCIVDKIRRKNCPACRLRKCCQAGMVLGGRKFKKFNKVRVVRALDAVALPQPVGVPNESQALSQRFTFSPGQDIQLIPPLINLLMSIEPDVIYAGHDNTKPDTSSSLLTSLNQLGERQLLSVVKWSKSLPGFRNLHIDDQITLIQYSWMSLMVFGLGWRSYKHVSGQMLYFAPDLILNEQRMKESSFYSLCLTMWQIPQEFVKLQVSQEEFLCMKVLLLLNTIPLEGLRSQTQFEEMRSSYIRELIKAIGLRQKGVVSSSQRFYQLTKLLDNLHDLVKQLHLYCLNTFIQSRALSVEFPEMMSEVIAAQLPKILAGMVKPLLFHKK
Thyrotropin receptor (Homo sapiens), sequence (P16473 whole entry, looked up): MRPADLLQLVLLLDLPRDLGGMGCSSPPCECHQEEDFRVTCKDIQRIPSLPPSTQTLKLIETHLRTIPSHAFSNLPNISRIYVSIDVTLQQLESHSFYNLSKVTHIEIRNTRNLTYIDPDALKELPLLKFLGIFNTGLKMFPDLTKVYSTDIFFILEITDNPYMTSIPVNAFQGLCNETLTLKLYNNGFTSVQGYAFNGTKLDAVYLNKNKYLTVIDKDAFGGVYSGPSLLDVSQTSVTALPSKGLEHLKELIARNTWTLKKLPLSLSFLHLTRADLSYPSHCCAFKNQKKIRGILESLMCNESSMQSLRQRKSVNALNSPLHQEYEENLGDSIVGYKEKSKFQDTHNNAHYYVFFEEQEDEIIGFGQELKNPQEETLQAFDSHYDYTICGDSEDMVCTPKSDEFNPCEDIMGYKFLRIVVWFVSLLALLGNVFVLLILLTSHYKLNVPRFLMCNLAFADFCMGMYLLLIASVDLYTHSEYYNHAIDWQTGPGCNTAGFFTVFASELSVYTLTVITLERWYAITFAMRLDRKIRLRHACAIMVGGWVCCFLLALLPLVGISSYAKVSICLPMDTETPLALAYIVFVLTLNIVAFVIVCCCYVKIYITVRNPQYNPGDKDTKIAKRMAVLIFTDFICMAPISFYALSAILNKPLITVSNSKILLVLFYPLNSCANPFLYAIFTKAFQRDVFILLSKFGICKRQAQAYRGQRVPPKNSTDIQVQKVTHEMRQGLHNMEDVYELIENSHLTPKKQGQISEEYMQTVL
Estrogen receptor beta (Homo sapiens), sequence (Q92731 whole entry, looked up): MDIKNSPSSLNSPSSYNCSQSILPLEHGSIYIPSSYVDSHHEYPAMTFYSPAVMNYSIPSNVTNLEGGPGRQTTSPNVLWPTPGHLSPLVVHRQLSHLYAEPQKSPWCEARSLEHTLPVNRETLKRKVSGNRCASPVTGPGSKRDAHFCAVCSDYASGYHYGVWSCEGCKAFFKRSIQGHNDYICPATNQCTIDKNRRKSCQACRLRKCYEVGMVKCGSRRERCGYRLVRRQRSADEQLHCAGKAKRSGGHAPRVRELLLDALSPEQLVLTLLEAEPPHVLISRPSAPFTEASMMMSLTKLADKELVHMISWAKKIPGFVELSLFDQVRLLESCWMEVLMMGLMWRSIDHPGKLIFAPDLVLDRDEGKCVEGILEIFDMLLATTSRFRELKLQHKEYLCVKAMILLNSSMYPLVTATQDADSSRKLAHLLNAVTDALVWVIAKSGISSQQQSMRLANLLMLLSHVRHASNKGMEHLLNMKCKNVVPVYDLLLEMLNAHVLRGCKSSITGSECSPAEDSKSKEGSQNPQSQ
Estrogen receptor (Homo sapiens), sequence (P03372 whole entry, looked up): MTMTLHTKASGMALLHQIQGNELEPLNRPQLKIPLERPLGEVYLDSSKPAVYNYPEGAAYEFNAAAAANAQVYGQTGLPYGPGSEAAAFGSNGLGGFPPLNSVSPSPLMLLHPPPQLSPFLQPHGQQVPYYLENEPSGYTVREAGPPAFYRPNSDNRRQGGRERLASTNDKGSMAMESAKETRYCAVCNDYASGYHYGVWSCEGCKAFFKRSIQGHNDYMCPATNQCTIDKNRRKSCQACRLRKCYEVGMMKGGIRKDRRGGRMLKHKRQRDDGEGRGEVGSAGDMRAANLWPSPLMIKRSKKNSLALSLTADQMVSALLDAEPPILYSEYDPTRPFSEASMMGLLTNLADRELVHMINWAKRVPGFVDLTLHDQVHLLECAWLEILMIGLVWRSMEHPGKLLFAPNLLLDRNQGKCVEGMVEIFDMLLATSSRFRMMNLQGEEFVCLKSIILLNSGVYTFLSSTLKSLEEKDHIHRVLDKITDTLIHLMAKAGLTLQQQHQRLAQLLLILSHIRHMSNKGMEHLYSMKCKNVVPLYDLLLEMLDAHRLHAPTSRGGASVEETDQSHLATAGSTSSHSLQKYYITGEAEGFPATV

For the molecule `C/C=C(\C)C=O`, the molecule was called inactive in assay [1], in assay [2], in [3], in assay [6], in assay [7] and in assay [9]. Besides, the molecule was called inactive in assay [11], in [12], in assay [13], in assay [16], in [18] and in [19]. Besides, the Potency entry in assay [4], in [5], in [8], in assay [10], in [15] and in assay [17] was “inactive” in each case. Further, in assay [14], the Potency is 21.8 µM (active).
For the molecule `Cc1cc(C)c(N)c(Cl)c1`, the call in assay [1], in assay [2], in assay [3], in [6], in assay [7] and in [9] was inactive. In addition, the molecule was classed as inactive in [11], in [12], in assay [13], in assay [16], in assay [18] and in assay [19]. In addition, the Potency entry in [4], in [5], in assay [8], in assay [10] and in assay [14] was “inactive” in each case.
In the case of `C/C=C(\C)C(=O)OC/C=C(\C)CCC=C(C)C`, the molecule was classed as inactive in assay [1], in [2], in [3], in assay [6], in assay [7] and in [9]. In addition, the result in [11], in [12], in [13], in [16], in assay [18] and in assay [19] was inactive. Besides, the Potency result in assay [4], in assay [5], in [8], in [10], in assay [14] and in [15] was “inactive” each time. Further, the Potency result in [17] is “inactive”.
With `CN(C)CCc1c[nH]c2ccc(C[C@H]3COC(=O)N3)cc12`, the outcome in [1], in assay [2], in assay [3], in [6], in [7] and in [9] was inactive. For the same molecule, the molecule was classed as inactive in assay [11], in [12] and in assay [13]. Moreover, the Potency result in [4], in assay [5], in [8], in assay [10], in [14] and in [17] was “inactive” each time.
As for `CCOC(=O)CC(C(C)=O)C(C)=O`, the result in assay [1], in assay [2], in assay [3], in assay [6], in assay [7] and in assay [9] was inactive. The call in assay [11], in assay [12], in [13], in assay [16], in assay [18] and in assay [19] was inactive. Also, the Potency entry in assay [4], in [5], in assay [8], in assay [10], in [14] and in assay [15] was “inactive” throughout. The Potency entry in assay [17] was “inactive”.
Consider `CCCCCCCCCCCCCCBr`, for which the molecule was classed as inactive in assay [1], in assay [2], in assay [3], in assay [6], in [7] and in assay [9]. The outcome in [12], in assay [13], in [16], in assay [18] and in [19] was inactive. The Potency result in [4], in assay [5], in [8], in assay [10], in assay [14] and in [15] was “inactive” in each case.
As to `COc1cnc(NS(=O)(=O)c2ccc(N)cc2)nc1`, the molecule was called inactive in [1], in [2], in [3], in assay [6], in assay [7] and in assay [9]. For the same molecule, the outcome in [11], in assay [12], in [13], in assay [16], in assay [18] and in assay [19] was inactive. Besides, the Potency entry in [4], in [5], in assay [8], in [10], in assay [14] and in assay [15] was “inactive” each time. Also, the Potency entry in [17] is “inactive”.
